# Key:
# [1] = target: Sphingosine kinase 1 (Homo sapiens) (UniProt Q9NYA1); conditions: at 1 µM;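 further: mean SPHK1 inhibition value reported from the GSK PKIS kinase panel screen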
# [2] = target: T1, Sphingosine kinase 2 (Homo sapiens) (UniProt Q9NRA0); conditions: at 0.1 µM
# T1 sequence (whole entry): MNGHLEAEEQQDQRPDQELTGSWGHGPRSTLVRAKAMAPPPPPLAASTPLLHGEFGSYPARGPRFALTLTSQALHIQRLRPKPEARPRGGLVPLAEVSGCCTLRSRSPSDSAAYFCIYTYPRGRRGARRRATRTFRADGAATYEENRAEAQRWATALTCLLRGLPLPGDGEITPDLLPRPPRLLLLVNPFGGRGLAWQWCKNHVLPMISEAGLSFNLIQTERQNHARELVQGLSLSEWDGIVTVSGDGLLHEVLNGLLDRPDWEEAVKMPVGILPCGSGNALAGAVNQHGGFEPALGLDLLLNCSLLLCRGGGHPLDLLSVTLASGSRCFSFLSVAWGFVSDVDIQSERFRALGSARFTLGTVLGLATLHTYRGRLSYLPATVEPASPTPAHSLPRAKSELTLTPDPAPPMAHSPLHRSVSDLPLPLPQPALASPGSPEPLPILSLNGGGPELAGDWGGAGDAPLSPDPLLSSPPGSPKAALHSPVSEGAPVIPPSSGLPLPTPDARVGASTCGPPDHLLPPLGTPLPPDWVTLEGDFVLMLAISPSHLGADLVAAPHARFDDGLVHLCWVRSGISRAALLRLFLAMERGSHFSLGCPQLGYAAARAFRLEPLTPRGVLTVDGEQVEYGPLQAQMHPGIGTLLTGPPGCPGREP
# [3] = target: T1, Sphingosine kinase 2 (Homo sapiens); conditions: at 1 µM
# [4] = target: Casein kinase II subunit alpha (Homo sapiens) (UniProt P68400); conditions: at 0.1 µM
# Casein kinase II subunit alpha (Homo sapiens), sequence (P68400 whole entry, looked up): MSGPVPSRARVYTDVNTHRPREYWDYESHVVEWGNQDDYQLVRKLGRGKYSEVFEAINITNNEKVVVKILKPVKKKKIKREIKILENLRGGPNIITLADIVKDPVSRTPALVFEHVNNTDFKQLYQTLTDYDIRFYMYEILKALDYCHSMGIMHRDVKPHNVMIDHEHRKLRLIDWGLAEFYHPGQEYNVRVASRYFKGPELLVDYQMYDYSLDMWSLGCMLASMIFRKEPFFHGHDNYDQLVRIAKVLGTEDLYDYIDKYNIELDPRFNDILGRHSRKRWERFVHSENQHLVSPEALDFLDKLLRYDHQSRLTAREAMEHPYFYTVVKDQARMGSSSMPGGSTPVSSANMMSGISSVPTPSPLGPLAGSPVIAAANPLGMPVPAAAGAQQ
# [5] = target: Casein kinase II subunit alpha (Homo sapiens) (UniProt P68400); conditions: at 1 µM
# [6] = target: T2, Inhibitor of nuclear factor kappa-B kinase subunit alpha (Homo sapiens) (UniProt O15111); conditions: at 0.1 µM
# T2 sequence (whole entry): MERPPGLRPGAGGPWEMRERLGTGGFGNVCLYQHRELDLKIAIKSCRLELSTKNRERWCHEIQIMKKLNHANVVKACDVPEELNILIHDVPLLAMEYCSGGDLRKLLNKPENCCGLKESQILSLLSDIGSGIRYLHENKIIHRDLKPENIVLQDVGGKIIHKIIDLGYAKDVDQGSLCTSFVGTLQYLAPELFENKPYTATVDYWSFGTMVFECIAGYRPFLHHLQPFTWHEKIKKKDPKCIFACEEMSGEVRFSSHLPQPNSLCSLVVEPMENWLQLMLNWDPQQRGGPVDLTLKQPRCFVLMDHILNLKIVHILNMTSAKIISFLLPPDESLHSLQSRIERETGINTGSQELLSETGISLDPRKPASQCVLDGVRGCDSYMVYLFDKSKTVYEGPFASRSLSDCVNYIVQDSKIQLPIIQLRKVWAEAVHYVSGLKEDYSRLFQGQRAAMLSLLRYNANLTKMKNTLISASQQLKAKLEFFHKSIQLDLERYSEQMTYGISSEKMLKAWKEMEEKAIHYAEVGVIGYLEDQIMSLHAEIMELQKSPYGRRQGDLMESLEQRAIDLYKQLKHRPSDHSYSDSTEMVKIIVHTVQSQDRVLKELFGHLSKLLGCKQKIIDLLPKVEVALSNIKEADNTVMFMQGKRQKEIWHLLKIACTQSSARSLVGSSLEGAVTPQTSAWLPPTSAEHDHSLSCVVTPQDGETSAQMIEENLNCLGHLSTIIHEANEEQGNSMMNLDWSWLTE
# [7] = target: T2, Inhibitor of nuclear factor kappa-B kinase subunit alpha (Homo sapiens); conditions: at 1 µM
# [8] = target: T3, Inhibitor of nuclear factor kappa-B kinase subunit beta (Homo sapiens) (UniProt O14920); conditions: at 0.1 µM
# T3 sequence (whole entry): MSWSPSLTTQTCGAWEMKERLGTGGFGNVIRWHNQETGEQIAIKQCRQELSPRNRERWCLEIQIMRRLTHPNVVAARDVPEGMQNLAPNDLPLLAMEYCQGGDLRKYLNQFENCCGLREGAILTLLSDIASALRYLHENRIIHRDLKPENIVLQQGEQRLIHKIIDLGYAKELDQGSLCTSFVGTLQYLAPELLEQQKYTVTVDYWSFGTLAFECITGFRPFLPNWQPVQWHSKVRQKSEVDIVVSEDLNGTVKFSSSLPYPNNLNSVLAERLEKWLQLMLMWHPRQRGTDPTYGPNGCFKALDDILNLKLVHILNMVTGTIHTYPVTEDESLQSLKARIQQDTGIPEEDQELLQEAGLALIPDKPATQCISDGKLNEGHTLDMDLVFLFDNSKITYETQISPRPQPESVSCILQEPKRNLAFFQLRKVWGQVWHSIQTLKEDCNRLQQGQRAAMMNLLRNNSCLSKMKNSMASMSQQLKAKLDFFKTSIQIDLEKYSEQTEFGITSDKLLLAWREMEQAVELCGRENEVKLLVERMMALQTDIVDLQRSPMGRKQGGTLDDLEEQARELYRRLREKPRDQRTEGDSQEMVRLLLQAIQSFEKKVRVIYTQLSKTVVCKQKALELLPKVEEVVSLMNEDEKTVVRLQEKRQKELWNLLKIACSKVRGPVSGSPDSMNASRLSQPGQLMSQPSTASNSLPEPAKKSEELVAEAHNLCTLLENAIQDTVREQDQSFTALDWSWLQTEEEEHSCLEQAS
# [9] = target: T3, Inhibitor of nuclear factor kappa-B kinase subunit beta (Homo sapiens); conditions: at 1 µM
# [10] = target: T4, Inhibitor of nuclear factor kappa-B kinase subunit epsilon (Homo sapiens) (UniProt Q14164); conditions: at 0.1 µM
# T4 sequence (whole entry): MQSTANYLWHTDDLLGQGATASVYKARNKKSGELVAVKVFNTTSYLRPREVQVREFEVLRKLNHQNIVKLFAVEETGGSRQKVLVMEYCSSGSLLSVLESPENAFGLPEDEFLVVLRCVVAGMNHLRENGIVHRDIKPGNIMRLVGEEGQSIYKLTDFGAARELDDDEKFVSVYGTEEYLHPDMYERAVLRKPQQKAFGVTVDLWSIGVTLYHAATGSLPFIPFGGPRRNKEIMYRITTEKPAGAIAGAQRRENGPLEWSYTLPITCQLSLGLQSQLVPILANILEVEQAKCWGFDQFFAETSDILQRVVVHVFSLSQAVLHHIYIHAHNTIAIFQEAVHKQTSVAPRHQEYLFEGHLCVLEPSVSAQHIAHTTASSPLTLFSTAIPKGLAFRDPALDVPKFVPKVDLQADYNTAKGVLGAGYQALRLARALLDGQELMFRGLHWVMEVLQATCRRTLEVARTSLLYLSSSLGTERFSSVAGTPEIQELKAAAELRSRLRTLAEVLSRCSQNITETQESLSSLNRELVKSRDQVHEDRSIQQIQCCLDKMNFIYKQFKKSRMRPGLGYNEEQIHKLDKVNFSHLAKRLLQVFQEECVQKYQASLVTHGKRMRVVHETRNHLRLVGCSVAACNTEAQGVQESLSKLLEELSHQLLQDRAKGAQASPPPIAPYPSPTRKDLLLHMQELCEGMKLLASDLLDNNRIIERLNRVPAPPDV
# [11] = target: T4, Inhibitor of nuclear factor kappa-B kinase subunit epsilon (Homo sapiens); conditions: at 1 µM
# [12] = target: T5, Serine/threonine-protein kinase Nek1 (Homo sapiens) (UniProt Q96PY6); conditions: at 0.1 µM
# T5 sequence (whole entry): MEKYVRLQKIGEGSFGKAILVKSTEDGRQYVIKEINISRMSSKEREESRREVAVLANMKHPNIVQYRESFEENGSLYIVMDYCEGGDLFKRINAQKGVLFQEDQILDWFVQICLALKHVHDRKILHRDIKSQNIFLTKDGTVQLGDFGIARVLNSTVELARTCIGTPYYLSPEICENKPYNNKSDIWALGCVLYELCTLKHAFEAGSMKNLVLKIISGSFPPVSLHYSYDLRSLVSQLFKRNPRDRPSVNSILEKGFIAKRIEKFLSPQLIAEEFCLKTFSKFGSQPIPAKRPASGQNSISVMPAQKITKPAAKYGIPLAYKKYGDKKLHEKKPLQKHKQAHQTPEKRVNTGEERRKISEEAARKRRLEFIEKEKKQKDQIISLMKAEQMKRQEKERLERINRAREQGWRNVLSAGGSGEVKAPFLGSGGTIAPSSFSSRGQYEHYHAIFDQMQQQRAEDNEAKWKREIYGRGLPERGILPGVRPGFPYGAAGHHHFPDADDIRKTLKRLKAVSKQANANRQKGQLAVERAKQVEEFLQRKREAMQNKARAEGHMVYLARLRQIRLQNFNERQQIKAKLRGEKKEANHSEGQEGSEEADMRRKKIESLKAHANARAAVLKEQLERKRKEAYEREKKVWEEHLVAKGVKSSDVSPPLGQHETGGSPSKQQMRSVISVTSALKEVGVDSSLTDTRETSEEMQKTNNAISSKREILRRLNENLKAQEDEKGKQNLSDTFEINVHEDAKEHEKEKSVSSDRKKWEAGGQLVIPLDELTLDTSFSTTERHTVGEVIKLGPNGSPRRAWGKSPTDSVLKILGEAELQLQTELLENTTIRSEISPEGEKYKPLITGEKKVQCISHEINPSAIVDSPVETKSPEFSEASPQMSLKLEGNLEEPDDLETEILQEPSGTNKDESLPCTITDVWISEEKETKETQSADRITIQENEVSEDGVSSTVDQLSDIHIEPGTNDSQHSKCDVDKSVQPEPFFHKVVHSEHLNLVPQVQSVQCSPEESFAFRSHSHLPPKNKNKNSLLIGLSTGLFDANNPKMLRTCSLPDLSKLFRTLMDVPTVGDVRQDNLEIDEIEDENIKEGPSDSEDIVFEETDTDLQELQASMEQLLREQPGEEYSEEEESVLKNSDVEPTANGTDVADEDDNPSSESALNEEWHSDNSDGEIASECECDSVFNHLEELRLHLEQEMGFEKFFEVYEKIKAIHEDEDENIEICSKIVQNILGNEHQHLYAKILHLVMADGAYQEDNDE
# [13] = target: T5, Serine/threonine-protein kinase Nek1 (Homo sapiens); conditions: at 1 µM
# [14] = target: T6, Serine/threonine-protein kinase Nek2 (Homo sapiens) (UniProt P51955); conditions: at 0.1 µM
# T6 sequence (whole entry): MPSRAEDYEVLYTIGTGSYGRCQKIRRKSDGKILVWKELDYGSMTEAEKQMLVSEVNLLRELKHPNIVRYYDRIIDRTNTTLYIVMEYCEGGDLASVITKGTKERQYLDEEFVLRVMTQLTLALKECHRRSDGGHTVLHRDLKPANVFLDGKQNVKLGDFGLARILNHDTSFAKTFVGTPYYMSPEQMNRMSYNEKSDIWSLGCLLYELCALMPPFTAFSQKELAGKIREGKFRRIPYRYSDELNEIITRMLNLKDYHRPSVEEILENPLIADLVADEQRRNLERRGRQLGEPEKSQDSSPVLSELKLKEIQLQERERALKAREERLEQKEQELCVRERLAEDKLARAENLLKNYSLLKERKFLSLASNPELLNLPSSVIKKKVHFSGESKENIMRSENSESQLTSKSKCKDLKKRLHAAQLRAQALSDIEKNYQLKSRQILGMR
# [15] = target: T6, Serine/threonine-protein kinase Nek2 (Homo sapiens); conditions: at 1 µM
# [16] = target: Serine/threonine-protein kinase Nek6 (Homo sapiens) (UniProt Q9HC98); conditions: at 0.1 µM
# Serine/threonine-protein kinase Nek6 (Homo sapiens), sequence (Q9HC98 whole entry): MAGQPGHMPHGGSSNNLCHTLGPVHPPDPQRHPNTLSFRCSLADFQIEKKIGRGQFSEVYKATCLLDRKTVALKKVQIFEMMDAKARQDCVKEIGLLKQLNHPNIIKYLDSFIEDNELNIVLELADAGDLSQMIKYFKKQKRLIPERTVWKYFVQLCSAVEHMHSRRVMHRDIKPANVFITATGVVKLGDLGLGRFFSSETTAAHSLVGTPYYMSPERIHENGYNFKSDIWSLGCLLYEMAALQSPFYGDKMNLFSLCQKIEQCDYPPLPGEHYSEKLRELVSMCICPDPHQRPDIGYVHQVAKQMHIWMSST
# [17] = target: Serine/threonine-protein kinase Nek6 (Homo sapiens) (UniProt Q9HC98); conditions: at 1 µM
# [18] = target: Serine/threonine-protein kinase Nek7 (Homo sapiens) (UniProt Q8TDX7); conditions: at 0.1 µM
# Serine/threonine-protein kinase Nek7 (Homo sapiens), sequence (Q8TDX7 whole entry, looked up): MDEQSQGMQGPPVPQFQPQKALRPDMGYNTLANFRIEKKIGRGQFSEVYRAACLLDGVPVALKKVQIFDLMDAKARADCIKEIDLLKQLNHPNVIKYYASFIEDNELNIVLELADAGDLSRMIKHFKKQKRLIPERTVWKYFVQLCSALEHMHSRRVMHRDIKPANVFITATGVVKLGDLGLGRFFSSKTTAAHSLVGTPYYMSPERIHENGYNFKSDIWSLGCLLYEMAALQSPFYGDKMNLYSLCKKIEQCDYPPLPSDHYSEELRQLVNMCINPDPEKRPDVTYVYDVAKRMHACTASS
# [19] = target: Serine/threonine-protein kinase Nek7 (Homo sapiens) (UniProt Q8TDX7); conditions: at 1 µM
# [20] = target: T7, Serine/threonine-protein kinase Nek9 (Homo sapiens) (UniProt Q8TD19); conditions: at 0.1 µM;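 further: reported value is the mean percent inhibition of NEK9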
# T7 sequence (whole entry): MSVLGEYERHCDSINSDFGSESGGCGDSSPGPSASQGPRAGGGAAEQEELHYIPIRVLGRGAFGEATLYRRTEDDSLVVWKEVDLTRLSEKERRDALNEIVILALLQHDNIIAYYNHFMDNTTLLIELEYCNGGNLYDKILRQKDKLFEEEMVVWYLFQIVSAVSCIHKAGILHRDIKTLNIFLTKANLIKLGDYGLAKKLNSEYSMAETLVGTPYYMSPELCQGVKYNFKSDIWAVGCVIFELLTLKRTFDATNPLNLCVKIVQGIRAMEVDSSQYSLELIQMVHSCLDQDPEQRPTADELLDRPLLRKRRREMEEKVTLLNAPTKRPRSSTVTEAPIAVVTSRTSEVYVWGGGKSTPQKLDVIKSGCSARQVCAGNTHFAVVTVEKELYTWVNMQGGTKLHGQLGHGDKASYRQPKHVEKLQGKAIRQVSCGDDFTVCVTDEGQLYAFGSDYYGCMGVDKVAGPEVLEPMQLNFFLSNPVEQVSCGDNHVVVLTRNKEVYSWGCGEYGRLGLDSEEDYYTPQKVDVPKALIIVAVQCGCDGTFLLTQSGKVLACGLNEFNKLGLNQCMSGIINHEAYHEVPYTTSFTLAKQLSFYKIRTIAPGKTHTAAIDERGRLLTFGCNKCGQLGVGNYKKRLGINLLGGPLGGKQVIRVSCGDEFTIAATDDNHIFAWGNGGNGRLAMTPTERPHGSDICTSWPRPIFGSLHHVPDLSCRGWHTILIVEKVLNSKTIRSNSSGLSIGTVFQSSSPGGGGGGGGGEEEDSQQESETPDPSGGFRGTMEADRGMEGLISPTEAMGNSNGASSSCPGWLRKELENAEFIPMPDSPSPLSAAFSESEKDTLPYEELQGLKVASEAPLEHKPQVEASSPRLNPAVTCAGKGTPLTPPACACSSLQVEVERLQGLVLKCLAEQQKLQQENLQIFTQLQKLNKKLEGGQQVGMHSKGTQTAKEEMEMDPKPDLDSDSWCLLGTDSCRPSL
# Sphingosine kinase 1 (Homo sapiens), sequence (Q9NYA1 whole entry): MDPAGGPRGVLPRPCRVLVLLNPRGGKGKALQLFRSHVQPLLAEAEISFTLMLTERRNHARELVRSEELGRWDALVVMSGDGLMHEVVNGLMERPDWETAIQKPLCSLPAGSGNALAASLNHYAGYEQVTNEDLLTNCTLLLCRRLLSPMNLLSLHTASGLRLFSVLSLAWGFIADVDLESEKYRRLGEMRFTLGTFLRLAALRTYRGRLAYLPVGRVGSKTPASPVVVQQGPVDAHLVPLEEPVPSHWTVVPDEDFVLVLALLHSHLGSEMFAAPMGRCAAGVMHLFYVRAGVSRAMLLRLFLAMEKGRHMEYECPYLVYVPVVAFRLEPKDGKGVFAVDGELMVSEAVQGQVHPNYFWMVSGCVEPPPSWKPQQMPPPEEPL
Structure (SMILES),inhibition [1] [%],inhibition [2] [%],inhibition [3] [%],inhibition [4] [%],inhibition [5] [%],inhibition [6] [%],inhibition [7] [%],inhibition [8] [%],inhibition [9] [%],inhibition [10] [%],inhibition [11] [%],inhibition [12] [%],inhibition [13] [%],inhibition [14] [%],inhibition [15] [%],inhibition [16] [%],inhibition [17] [%],inhibition [18] [%],inhibition [19] [%],inhibition [20] [%]
Nc1ncnc2occ(-c3ccc(NC(=O)Nc4cc(C(F)(F)F)cc(C(F)(F)F)c4)cc3)c12,-0.76,1.12,-0.25,0.36,-5.3,-5.23,-3.15,-0.04,1.07,-2.4,5.33,1.24,6.51,3.72,15.5,-0.98,0.99,2.34,0.46,5.43
CCN1CCC(CC(=O)Nc2n[nH]c3nc(-c4cccs4)c(Br)cc23)CC1,1.53,-0.06,-0.11,1.1,4.38,4.35,5.49,-1.36,-2.71,-5.79,-3.61,-1.51,0.77,-1.87,-2.3,-1.1,-2.19,0.31,-4.11,0.24
